# The campaign covered roughly 48,000 compounds. About 13,000 (27%) showed an effect of 50% or more. The list shows a part of the results.
# Tested on: Wolbachia pipientis
# Assay: Anti-Wolbachia Cell-Based Screen
# Format: functional
# Set-up: scale not given: in the data most compounds retested in dose-response had high values
# Conditions: 5 µM
row,SMILES,Percent Effect
1,C[C@@H]1CN(C(=O)c2cn(CCN3CCCCC3)nn2)C[C@H](C)O1,-14.27%
2,CNc1cc(C)nc(N2CCC3(CC2)[C@H](O)C[C@@H]3OC)n1,12.2%
3,Cc1cnn(CC2CCCCN2C(=O)c2cccnc2N(C)C)c1 (configuration not stated),94.82%
4,Cc1ccc(CNC(=O)CN2C=Nc3ccccc3S2(=O)=O)s1,1.242%
5,OCCN1CCN(Cc2cc(Cl)cc3cccnc23)CC1,0.645%
6,CC(NC(=O)c1cccs1)C(=O)NS(=O)(=O)c1cccc(C#N)c1 (configuration not stated),3.018%
7,Cc1nc(CCNc2nc(N(C)C)nc3c2CCCC3)cc(=O)[nH]1,13.62%
8,Cc1cnn(CC2CCCN2C(=O)c2cccc(-n3ccc(C)n3)c2)c1 (configuration not stated),119%
9,Cc1[nH]c2ccccc2c1-c1ccnc(NC[C@H](O)CO)n1,2.314%
10,CNc1ccnc(N2C[C@@H](C)[C@](O)(C3CC3)C2)n1,0.4082%
11,CCSc1ccccc1C(=O)NCCn1nc(C(F)(F)F)n(C)c1=O,-21.23%
12,O=C(c1ccc(Cl)cc1)N1CCn2c(nn(-c3ccncc3)c2=O)C1,118.8%
13,O=C(c1nnn(-c2ccc(C(F)(F)F)cc2)n1)N1CC(O)C1,9.515%
14,O=C(c1ccccc1F)N1CCOC(c2nc(-c3ncccn3)no2)C1 (configuration not stated),128.4%
15,CN(Cc1c(F)cccc1Cl)C(=O)c1cnn(CCN2CCOCC2)c1,-8.866%
16,CCc1ccc2nc(C)cc(C(=O)NCc3csc(N(C)C)n3)c2c1,-26.8%
17,Cc1nn(C(C)C)c(C)c1S(=O)(=O)Nc1ccc(C(=O)O)c(Cl)c1,2.82%
18,Cc1ncsc1CN1C[C@@H](O)[C@](O)(CNC(=O)c2ccccn2)C1,100.8%
19,Cc1ccccc1OCC1CCCN(C(=O)Cc2c[nH]c(=O)[nH]c2=O)C1 (configuration not stated),-4.345%
20,Cc1cc(C)cc(CN2CCN(Cc3cc(C#N)n(C)c3)CC2=O)c1,-7.638%
21,CNC(=O)C1(N2CCC[C@H]2C(=O)NC2CCCCC2)CCOCC1.Cl,-2.575%
22,O=C1NC2(CCN(C/C=C/c3ccccc3)CC2)CC1c1ccccc1 (configuration not stated),1.619%

row,SMILES,Percent Effect
1,CS(=O)(=O)N1CCC2(CCN(Cc3nccs3)CC2)CC1.O=C(O)C(F)(F)F,12.17%
2,O=C(CCNC(=O)c1ccoc1)Nc1ccccc1F,-1.29%
3,COc1ccc2c(c1)CN(c1nc(C)cc(C)n1)CC2,-6.244%
4,O=C(O)C(F)(F)F.O=C([C@@H]1C[C@@H]2CCN(Cc3ccoc3)C[C@H]2O1)N1CCCC1,103.1%
5,Cc1ccc(S(=O)(=O)N(C)CC(C)O)c(F)c1 (configuration not stated),4.809%
6,CCc1[nH]c2c(CNC(=O)C3CCN(C)C3)cc(C)cc2c1C (configuration not stated),-4.959%
7,O=C(NC1CCCN(CCc2ccccc2)C1)c1ccccn1 (configuration not stated),90.98%
8,COc1ccc(C2(C(=O)N3CC[C@@]4(O)CCNC[C@H]4C3)CCCC2)cc1,-11.98%
9,COc1cccc(OCC2CCCN(C(=O)c3cnc(C)nc3O)C2)c1 (configuration not stated),-22.18%
10,CC(C)c1cc(C(=O)N2CCCC2c2nc(-c3ccccc3)no2)[nH]n1 (configuration not stated),-1.356%
11,CCC(CC)C(=O)NCC1(NC(C)c2ccccc2)CCOCC1 (configuration not stated),-13.17%
12,Cc1noc(CNc2ccccc2N2CCCCC2)n1,5.096%
13,COc1ccc(CN2CCc3nnc(COCCN(C)C)n3CC2)cc1.O=C(O)C(F)(F)F.O=C(O)C(F)(F)F,131%
14,Cc1cnc(CC2COCCN(C(=O)c3cncs3)C2)cn1 (configuration not stated),133.5%
15,CN1CCN(C2CCN(CCOc3ccccc3)CC2)C1=O,94.15%
16,COc1cc(CCC(=O)NCC2CCCN2C)ccc1OCC(F)(F)F (configuration not stated),-0.8695%
17,CNC(=O)COc1ccc(CNc2c(Cl)cccc2C#N)cc1,-7.522%
18,CC(C)c1noc(C(C)N2CCN(CCN3CCCC3=O)CC2)n1 (configuration not stated),-2.358%
19,NC1(C(=O)N2CCC(c3cc(-c4ccccc4Cl)n[nH]3)CC2)CCC1,-26.69%
20,NC(=O)Nc1cccc(C(=O)N(Cc2ccc(F)cc2)C2CC2)c1,-11.54%
21,COCC(=O)NCCC(=O)N1CCN(S(=O)(=O)c2cccc(Br)c2)CC1,2.832%
22,CCC[C@H]1CN(C(=O)c2ccc3[nH]c(CO)nc3c2)C[C@@H]1N,98.53%

row,SMILES,Percent Effect
1,CCCc1cc(NC(=O)c2cccc(N3CCCNC3=O)c2)n[nH]1,11.29%
2,CC(C)(C)c1cc(NC(=O)CN2CCC(N3CCNC3=O)CC2)on1,95.17%
3,CN(C)c1ccc(-c2cc(=O)n3c(n2)CCCCC3)cc1,163.6%
4,CCOC(=O)C1CSCCN1C(=O)c1ccc(-n2nc(C)cc2C)cc1 (configuration not stated),16.86%
5,Cc1nnc(NC(=O)NCc2ccc(N3CCN(C)CC3)nc2)s1,5.046%
6,Cc1csc(C2(NCCC(=O)N3CCOCC3)CCCC2)n1,-0.7458%
7,Cc1ccc(C2CSCCN2CCS(C)(=O)=O)cc1 (configuration not stated),-9.324%
8,COCC(=O)NC1CC2(CCN(CCN(C)C)CC2)c2ccccc21 (configuration not stated),87.88%
9,O=C(CC1CC1)N[C@@H]1CN(C(=O)c2ccoc2)C[C@@H]2CCCO[C@@H]21,95.5%
10,CN1CC2(CCN(C(=O)C3CCC3)CC2)COc2ccccc2S1(=O)=O,97.81%
11,Cc1csc2cc(C(=O)NC3CCCC3)cnc12,127%
12,CC(C)(C)c1nccc(N2CCC(OCCN3CCCCC3)C2)n1 (configuration not stated),4.599%
13,CC(C)N1CCC(Cc2cc(-c3cccc(C(=O)O)c3)ncn2)CC1,121.9%
14,CN(C)C(=O)C1CN(Cc2cccs2)CCN(S(C)(=O)=O)C1 (configuration not stated),110.5%
15,Cc1oncc1C(=O)N1CC[C@H]2[C@@H]1CCC(=O)N2c1cccnc1.O=C(O)C(F)(F)F,-37.57%
16,CC(C)=CCS(=O)(=O)Cc1ccn(-c2cccc(F)c2)n1,-8.164%
17,COc1c(NS(=O)(=O)c2ccc(F)c(C)c2)c(C)nn1C,6.685%
18,CC(C)c1ncc(CN2CCC(c3n[nH]cc3C(=O)N(C)C)C2)cn1 (configuration not stated),128.3%
19,COc1ccc2c(c1)OC1(CCN(Cc3cccc(C)c3)CC1)CC2=O,101.2%
20,COC(=O)CC1CCN(C(=O)c2ccc(C)cc2)CC1,100%
21,O=C(O)C(F)(F)F.c1cncc(N2CCOCC3(CCCN(c4nncs4)C3)C2)c1 (configuration not stated),-4.249%
22,CN(C)C(=O)C1(C)CN(Cc2cn(C)c3ccc(F)cc23)CCO1 (configuration not stated),142.1%

row,SMILES,Percent Effect
1,CNc1cc(C)nc(N2CCC3(CC2)[C@H](O)C[C@@H]3OCCN(C)C)n1,-28.04%
2,C[C@@H]1CN(C(=O)CCN2CCOCC2)CC[C@]1(C)O,-11.44%
3,CCN1CCN(C)C(=O)C12CCN(Cc1cccc(C)c1)CC2.O=C(O)C(F)(F)F,-18%
4,Cc1noc(C2CCN(C(=O)c3c(C)noc3C)CC2)n1,-1.195%
5,OC1(CN2CCCC2)CCCN(Cc2c[nH]c(CC3CCCC3)n2)C1 (configuration not stated),-7.473%
6,Cc1noc([C@@H]2C[C@H](NC(=O)NC(C)C)CN2C)n1,-7.021%
7,Cn1cccc1C(=O)N1CCC2(CC1)CCN2S(C)(=O)=O,-0.7561%
8,O=C1CO[C@H]2CN(Cc3ccc(F)c(F)c3)C[C@H]2N1,-16.97%
9,CNS(=O)(=O)c1cccc(C(C)NCc2ccc(F)cc2F)c1 (configuration not stated),0.5272%
10,CCN(Cc1cnn(CC)c1)C(=O)Cn1c(=O)c(C)nc2ccccc21,-5.598%
11,CCCc1ccc(CN2CCN(C(=O)N(C)C)[C@@H]3CS(=O)(=O)C[C@@H]32)o1,6.47%
12,COc1cccc(CNC(=O)c2nc3c(o2)CN(C(=O)N(C)C)C3)c1,-21.04%
13,CCOCC1c2c(cnn2C)CCN1C(=O)c1ccncn1.O=C(O)C(F)(F)F (configuration not stated),-13.88%
14,Cc1cc(C(=O)N2CCOC(c3nc(C)n[nH]3)C2)[nH]n1 (configuration not stated),-1.43%
15,Clc1ccc(CN2CCCC(Cn3cncn3)C2)c2ncccc12 (configuration not stated),-4.031%
16,Cc1noc(C)c1CN1C[C@H](C)[C@]2(CCN(Cc3cccnc3)C2=O)C1.O=C(O)C(F)(F)F.O=C(O)C(F)(F)F,119.9%
17,CC(C)(CNc1ccc(S(=O)(=O)C(F)F)cc1)N1CCOCC1,2.444%
18,Cc1nnc(C(C)N2CCCN(Cc3ccc(C#N)cc3)CC2)o1 (configuration not stated),105.5%
19,CN1N=C(C(=O)N2CCN(c3ncccc3Cl)CC2)CCC1=O,-3.997%
20,COCCN1CCC2(CC1)CC(N1CCOCC1)c1cc(C)ccc12.O=C(O)C(F)(F)F.O=C(O)C(F)(F)F (configuration not stated),-13.01%
21,CC(NC(=O)NCc1cccc(N2CCCC2=O)c1)c1ccccc1 (configuration not stated),10.19%
22,Nc1ccnc(CNc2cc(F)ccc2OCC2CCCO2)n1 (configuration not stated),-8.979%

row,SMILES,Percent Effect
1,COc1ccccc1CC(=O)NS(C)(=O)=O,-0.264%
2,CCc1cnc(N)nc1N1CCCC2(CCOCC2)C1,7.215%
3,NC(=O)c1cccc(CCNCc2cnc(C3CCC3)s2)c1,-3.682%
4,CC(C)c1nc(C2CCCN2CC(=O)Nc2nncs2)no1 (configuration not stated),-0.6487%
5,COc1cc(F)c(S(=O)(=O)N2CCN(C)Cc3ccccc32)cc1OC,-10.31%
6,O=C(NC1CC1)C1CNCCN1C(=O)CCc1ccc2c(c1)OCO2 (configuration not stated),13.7%
7,COc1ccc(CN2CCOC3(CCCN(C(C)=O)C3)C2)cc1.O=C(O)C(F)(F)F (configuration not stated),-1.413%
8,N#Cc1ccc(CCC(=O)N2CCC(CN3CCOCC3)CC2)cc1,91.48%
9,O=C(O)C(F)(F)F.c1cnc(N2CCO[C@H]3CN(Cc4c[nH]cn4)C[C@H]32)cn1,2.338%
10,Cn1cc(C(=O)CC2CCCN2C(=O)c2ccc3[nH]ncc3c2)cn1 (configuration not stated),-6.365%
11,CC(Cn1cccn1)NC(=O)NCCCN1CCc2ccccc2C1 (configuration not stated),-5.201%
12,CC(C)n1ccnc1C1CCN(C(=O)c2cc[nH]n2)CC1,7.968%
13,Cc1ccoc1C(=O)N1CCCN(Cc2cnn(C)c2)CC1,85.33%
14,NC(=O)c1cccc(CCNCc2cnc(-c3cccs3)s2)c1,-4.854%
15,O=C(Cc1ccsc1)N1CCn2cc(CN3CCCC3)nc2C1,-4.915%
16,CN(c1ncccc1CNC(=O)c1csnn1)C1CCCCC1,20.86%
17,c1cc(-c2n[nH]c(CNc3nnc(C4CC4)o3)n2)ccn1,-23.66%
18,O=S(=O)(NCCNc1ccc(-n2cccc2)nn1)c1cccs1,19%
19,CCN1CCN(C(=O)C2CCOC2)c2ccccc21 (configuration not stated),120.4%
